Source: PubChem BioAssay (several laboratories)
ALR H2O2 inh: human ALR oxidase inhibition via reduced H2O2 | P55789 | purified ALR, DTT oxidation, H2O2 HRP-luminol luminescence | inhibition, % (concentration not given with the values) | 290,000 tested, 3.8% active | AID 485317;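 active = mean replicate inhibition above about 79%, with every replicate also reaching it, limit read from the data; inconclusive = only one of the two criteria met; inactive = mean below limit and not every replicate reaching it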
ABHD5-PLIN5 inh: inhibitors of human ABHD5-perilipin-5 interaction | inhibition, % at 4 µM | Split G. princeps luciferase complementation, luminescence, 4 h | Q00G26+Q8WTS1 | AID 602281 | 360,000 tested, 0.78% active;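 active = inhibition above the mean inhibition across every tested compound plus 3 SD, cut at about 22% in these data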;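 also: 0% = DMSO only wells and the 100% control is not disclosed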
LANA-H2A inh: blocks KSHV LANA binding to histone H2A/H2B | Q9QR71 | cell-free LANA-H2A/H2B peptide, fluorescence polarization | inhibition, % (no concentration beside the values) | 320,000 tested, 0.6% active | AID 2629; in the data active = inhibition mostly above about 10%, no sharp cut-off; inactive = mostly below about 6.7%
Rtt109 HAT inh: inhibitors of Candida albicans Rtt109/Vps75 histone acetyltransferase | Q5AAJ8 | purified Rtt109/Vps75, ThioGlo CoA-SH fluorescence, 4 h | inhibition, % at 34.9 µM | 330,000 tested, 0.16% active | AID 540336;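 active = inhibition of at least 50% in every replicate; inconclusive = best replicate reaches 50% inhibition but some replicates fall short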
Target sequence (Q5AAJ8 whole entry, looked up): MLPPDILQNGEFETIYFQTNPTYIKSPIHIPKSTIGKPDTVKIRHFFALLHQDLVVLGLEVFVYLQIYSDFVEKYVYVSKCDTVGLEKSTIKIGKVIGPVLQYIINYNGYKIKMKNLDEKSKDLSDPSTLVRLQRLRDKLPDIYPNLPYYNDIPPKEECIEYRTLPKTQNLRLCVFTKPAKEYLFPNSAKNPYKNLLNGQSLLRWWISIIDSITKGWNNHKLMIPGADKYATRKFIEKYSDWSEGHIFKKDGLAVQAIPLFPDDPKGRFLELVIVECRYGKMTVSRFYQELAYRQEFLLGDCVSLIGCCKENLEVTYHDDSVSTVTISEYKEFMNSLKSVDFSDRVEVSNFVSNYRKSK
rCAG binder: binds r(CAG) RNA repeats; 370,000 tested, 1.3% active; r(CAG) RNA repeat, TO-PRO-1 dye displacement fluorescence; inhibition, % at 3 µM;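 active = inhibition above the plate cutoff, the mean of all test compounds on that plate plus 3 SD, cut at about 35% in these data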;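 also: 0% = DMSO alone and 100% = 100 µM mitoxantrone as full dye displacement; higher means more dye released from RNA so lower well fluorescence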
PRMT1 inh: PRMT1 (human) inhibition, primary screen. inhibition, % at 2.79 µM. AID 652257. recombinant PRMT1, activity-based probe fluorescence polarization. Q99873. 370,000 tested, 1.3% active;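 active = inhibition above about 21% made by adding two undisclosed values, limit read from the data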
Active calls of the source: *; i = inactive; ? = inconclusive; . = no result given. Most compounds without a hit are left out; they make up all but 5.9% or so of the library.

SMILES	ALR H2O2 inh	ABHD5-PLIN5 inh	LANA-H2A inh	Rtt109 HAT inh	rCAG binder	PRMT1 inh
CCCCOCCCNC(=O)C[C@H]1C[C@@]2(C(=O)OC)C(=C[C@H](C(C)(C)C)O[C@@H]2C)N(Cc2cccc3ccccc23)C1=O	.	.	.	.	9.1	2.0
CC1(C)CC(=O)C2=C(C1)Oc1nc3ccccc3cc1C2C(C#N)C#N (stereo not given)	80.0*	18.1	2.8	8.8	-6.5	-2.0
Cc1ccc(NC2CCCN(C(=O)c3ccc(F)cc3)C2)cc1C (stereo not given)	90.1*	1.1	1.8	11.0	-4.3	5.6
Nc1ccc(Oc2ccccc2-c2ccccc2)cc1	98.7*	-5.1	2.3	2.8	-3.8	-2.2
CN(C)c1ccc(NC(=O)c2ccc([N+](=O)[O-])cc2Cl)cc1	5.7	6.7	1.7	.	2.5	-0.8
CCCC(c1nnnn1C(C)(C)C)N1CCN(c2ccccc2)CC1 (stereo not given)	97.7*	5.1	-1.7	1.6	-8.7	-3.4
CC(C)[C@H](NC(=O)OCc1ccccc1)C(=O)N[C@@H](Cc1ccccc1)C1(O)CN(C)C(C(=O)NCc2ccccn2)CO1 (stereo not given in full)	.	.	.	.	.	3.9
COc1ccc(OC)c(/C(C)=N/Nc2ccc(C(=O)O)cc2)c1	98.8*	-0.4	-1.0	.	2.4	4.0
CC1Cc2nc(SCC(=O)Nc3nccs3)n(C)c(=O)c2S1 (stereo not given)	98.4*	-0.5	-2.4	-6.2	7.5	7.5
CCCC#Cc1ccc2c(c1)O[C@@H](CN(C)Cc1ccc3c(c1)OCO3)[C@H](C)CN([C@@H](C)CO)S2(=O)=O	.	-12.2	.	.	9.4	3.1
CCN(C(=O)CSc1nnc(-c2ccc(C)cc2)n1N)c1c(N)n(Cc2ccccc2)c(=O)[nH]c1=O	.	3.7	.	-0.2	-7.4	-0.5
O=[N+]([O-])c1cccc(CON=Cc2cc(Cl)ccc2O)c1	.	-13.7	.	.	5.9	-4.3
Nc1[nH]c(C(=O)c2ccc(Br)cc2)c(-c2ccc(Br)cc2)c1C(=O)N1CCCCC1	.	.	.	.	.	0.7
O=C(COC(=O)Cc1ccccc1[N+](=O)[O-])Nc1nnc(-c2ccccc2)o1	.	1.4	1.6	55.7*	17.9	-1.7
CN(C)c1ccc(NS(=O)(=O)c2ccc(Cl)cc2)cc1	.	-4.0	1.8	2.7	5.6	23.4*
Cc1ccc2nc(-c3ccccn3)c(NC3CCCC3)n2c1	98.8*	2.2	7.1	2.7	-1.7	-1.3
CC(=O)N1CC=C2C(C#N)=C(N)C(C#N)(C#N)[C@H](c3ccoc3)[C@H]2C1	-30.2	-1.1	-0.9	-59.5	-10.0	20.6
O=C(COc1ccccc1)Nc1nnc(-c2ccccc2)o1	92.7*	7.7	14.1	-13.1	3.8	5.9
COCc1cc(N2CCN(C(=O)OC(C)(C)C)C[C@@H]2C)ccc1N1CCS(=O)(=O)CC1	.	.	.	.	-0.2	-4.0
Cc1ccc(N(CC(N)=O)C2SC(=O)NC2=O)cc1 (stereo not given)	-3.8	-4.4	22.3*	7.5	4.7	7.6
CCN1/C(=C\C=C2\C(=O)N(C)C(=S)N2C)Sc2ccccc21	20.7	11.0	-3.1	-5.7	1.3	20.8
CC(=O)Nc1cccc(NC(=O)CSc2ncc(C(=O)Nc3ccc(F)cc3)c(=O)n2C)c1	98.7*	11.3	2.4	1.6	3.0	0.2
Cc1cccc(C(=O)N2CCN=C2SCc2ccc([N+](=O)[O-])cc2)c1	98.9*	-22.2	-2.2	9.5	-4.2	1.3
CCOC(=O)c1ccccc1OC(=O)CS(=O)c1ccccc1[N+](=O)[O-] (stereo not given)	-48.1	-6.1	-3.2	-2.7	-0.5	1.1
COC(=O)C1=C(\O)CCCC/C=C\1C(=O)O	.	22.1*	.	-3.2	0.3	0.7
SMILES	ALR H2O2 inh	ABHD5-PLIN5 inh	LANA-H2A inh	Rtt109 HAT inh	rCAG binder	PRMT1 inh
COc1cccc(-c2nc(CS(=O)(=O)CC(=O)N3CCN(C4CCCCC4)CC3)c(C)o2)c1	98.7*	-2.1	-3.1	3.1	-1.4	-1.4
CCOC(=O)c1c(C)n(-c2ccc(C)cc2)c2ccc(OCC(O)CNCC3CCCO3)cc12 (stereo not given)	-6.2	13.2	-5.5	64.3*	.	.
Cc1ccc(NC(=O)CSc2nc(=O)n(CCCN3CCOCC3)c3c2CCCC3)cc1F	97.5*	2.6	8.0	9.9	-7.0	2.5
CCOc1ccc(NC(=O)CN(C)C(=O)c2ccc3c(c2)S(=O)(=O)N=C2CCCCCN23)cc1OCC	.	0.6	.	-2.3	3.5	0.8
COc1ccc(CS(=O)(=O)/C(Cl)=C(/Cl)C(=O)Nc2ccc(OC)nc2)cc1	97.9*	41.0*	9.8	-1.2	.	.
O=C(NCc1ccccc1)[C@@H]1CCCN1C(=O)[C@H]1CCCN1C(=O)c1ccc(F)cc1	.	.	.	.	-1.2	1.3
